Laboratory results taken from PubChem BioAssay.
The source made the active and inactive calls.

Key:
[1] = adipocyte viability effects, profiling panel, cell-based, 3T3-L1 adipocytes, calcein-AM fluorescence, 48 h, basal (AID 1163); conditions: 3T3-L1 adipocytes viability, higher = more signal
[2] = HepG2 cell viability effects, profiling panel, calcein-AM fluorescence, 48 h, basal (AID 1164); conditions: higher = more signal
[3] = MM1S cell viability effects, profiling panel, calcein-AM fluorescence, 48 h, basal (AID 1165); conditions: higher = more signal;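 also: viability of MM1S multiple myeloma cells under basal unstimulated conditions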
[4] = basal RPMI8226 viability, no added stimulus, profiling panel, cell-based, calcein-AM fluorescence, 48 h, PK04 Diversity Set (AID 1166); conditions: RPMI8226 myeloma viability, higher = more signal;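 also: cells grown under basal conditions without added stimulus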
[5] = basal HepG2 mitochondrial membrane potential changes, profiling panel, cell-based, JC-1 fluorescence, 24 h, 100 nL compound (AID 1167); conditions: higher = more signal
[6] = basal 3T3-L1 adipocyte mitochondrial potential changes, profiling panel, cell-based, JC-1 fluorescence, 3T3-L1 adipocytes, 24 h, 100 nL compound (AID 1168); conditions: JC-1 mitochondrial fluorescence, higher = more signal, called active from +8 up or from −8 down
[7] = basal RPMI8226 mitochondrial membrane potential changes, profiling panel, cell-based, JC-1 fluorescence, 24 h, 100 nL compound (AID 1169); conditions: RPMI8226 myeloma, JC-1 mitochondrial potential fluorescence, higher = more signal
[8] = basal MM1S mitochondrial membrane potential changes, profiling panel, cell-based, JC-1 fluorescence, 24 h, 100 nL compound (AID 1170); conditions: higher = more signal
[9] = A549 lung cancer cell viability effects, profiling panel, resazurin fluorescence, 24 h, PK04 Diversity Set (AID 1171); conditions: higher = more signal, called active from +8 up or from −8 down
[10] = HepG2 liver cancer cell viability effects, profiling panel, resazurin fluorescence, 24 h, PK04 Diversity Set (AID 1172); conditions: higher = more signal
[11] = basal S. cerevisiae growth modulation, no modifier, primary screen, OD600, strain BY4716, 24 h, basal condition (AID 1173); conditions: OD600, 24 h, higher = more signal, called active from +8 up or from −8 down
[12] = MM1S myeloma cell viability, profiling panel, resazurin fluorescence, basal, 24 h, PK04 Diversity Set (AID 1174); conditions: higher = more signal, called active from +8 up or from −8 down;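 also: MM1S multiple myeloma cell line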
[13] = biological target: Dihydroorotate dehydrogenase (quinone), mitochondrial (Plasmodium falciparum (isolate 3D7)) (UniProt Q08210); experiment: PfDHODH enzyme inhibitors, primary screen, biochemical, C-terminal His tag, absorbance 600 nm (AID 1175); conditions: DCIP absorbance 600 nm, higher = more signal, called active from +8 up or from −8 down;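 also: recombinant parasite enzyme with a five histidine tag at its C terminus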
Chain of Dihydroorotate dehydrogenase (quinone), mitochondrial (Plasmodium falciparum (isolate 3D7)) (Q08210 whole entry, looked up): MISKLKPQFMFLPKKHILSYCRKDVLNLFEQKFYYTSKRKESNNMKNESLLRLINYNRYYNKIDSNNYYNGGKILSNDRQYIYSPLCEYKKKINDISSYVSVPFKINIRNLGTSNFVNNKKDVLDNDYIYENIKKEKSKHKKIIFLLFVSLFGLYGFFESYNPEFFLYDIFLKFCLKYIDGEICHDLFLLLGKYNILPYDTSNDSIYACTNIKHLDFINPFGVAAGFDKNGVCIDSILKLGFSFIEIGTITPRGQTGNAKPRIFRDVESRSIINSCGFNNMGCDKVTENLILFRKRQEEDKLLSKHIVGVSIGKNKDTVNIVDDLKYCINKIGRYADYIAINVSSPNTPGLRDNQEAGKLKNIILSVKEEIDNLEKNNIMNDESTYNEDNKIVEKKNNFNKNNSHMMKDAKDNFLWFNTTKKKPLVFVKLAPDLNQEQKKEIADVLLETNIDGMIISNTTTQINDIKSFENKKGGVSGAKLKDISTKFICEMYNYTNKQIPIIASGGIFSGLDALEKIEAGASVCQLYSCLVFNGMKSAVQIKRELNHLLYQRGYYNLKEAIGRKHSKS

[14] = S. cerevisiae RM11-1a growth modifiers, primary screen, strain RM11-1a, OD600, basal, 24 h (AID 1177); conditions: OD600, 24 h, higher = more signal, called active from +8 up or from −8 down;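 also: cultures grown under basal conditions with no added stressor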
[15] = E. coli acrAB mutant growth effects, primary screen, E. coli filamentation inducers, strain DRC39, OD650, 24 h (AID 1178); conditions: higher = more signal, called active from +8 up or from −8 down;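 also: growth measured as culture turbidity by optical density at 650 nm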
[16] = E. coli acrAB mutant growth effects, primary screen, E. coli filamentation inducers, strain DRC39, OD650, 48 h (AID 1179);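 also: screen aims at cell division blockers that make cells filament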; conditions: E. coli DRC39 delta-acrAB growth, higher = more signal, called active from +8 up or from −8 down
[17] = RPMI8226 myeloma cell viability, profiling panel, resazurin fluorescence, basal, 24 h, PK04 Diversity Set (AID 1180); conditions: higher = more signal;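 also: RPMI8826 multiple myeloma cell line at 5000 cells per well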
[18] = biological target: E3 ubiquitin-protein ligase XIAP (Homo sapiens) (UniProt P98170); experiment: XIAP binders, primary screen, biophysical, small-molecule microarray, fluorescence 635 nm (AID 1181); conditions: small-molecule microarray binding, higher = more signal;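 also: score merges 667 nm emission and signal to noise over triplicate slides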
Chain of E3 ubiquitin-protein ligase XIAP (Homo sapiens) (P98170 whole entry, looked up): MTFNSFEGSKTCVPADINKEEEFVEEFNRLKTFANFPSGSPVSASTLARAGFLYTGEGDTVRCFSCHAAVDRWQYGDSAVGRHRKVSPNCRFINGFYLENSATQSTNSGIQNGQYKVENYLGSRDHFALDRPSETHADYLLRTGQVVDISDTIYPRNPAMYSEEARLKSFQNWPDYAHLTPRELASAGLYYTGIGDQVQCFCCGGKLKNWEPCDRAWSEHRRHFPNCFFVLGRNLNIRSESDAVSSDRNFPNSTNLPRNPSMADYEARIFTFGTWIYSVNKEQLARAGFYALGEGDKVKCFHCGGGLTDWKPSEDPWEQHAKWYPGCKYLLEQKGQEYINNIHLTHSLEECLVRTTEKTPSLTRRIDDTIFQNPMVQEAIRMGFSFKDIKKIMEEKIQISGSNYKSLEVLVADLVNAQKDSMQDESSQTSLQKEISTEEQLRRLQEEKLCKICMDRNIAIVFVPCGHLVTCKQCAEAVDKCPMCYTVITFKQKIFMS

[19] = test system: XIP peptide (Xip251-270) binding; experiment: small-molecule binders of XIP peptide, primary screen, biochemical, small-molecule microarray, fluorescence 635/667 nm, 0.1 µg/mL protein (AID 1182); conditions: fluorescent protein binding, 635 nm, higher = more signal, called active from +8 up or from −8 down
[20] = test system: XIP peptide (Xip251-270); experiment: small-molecule binders of XIP peptide, primary screen, biochemical, small-molecule microarray, fluorescence 635/667 nm, 0.5 µg/mL protein (AID 1183); conditions: small-molecule microarray binding, fluorescence 635 nm; higher = more signal

Structure (SMILES) | z-score [1] | z-score [2] | z-score [3] | z-score [4] | z-score [5] | z-score [6] | z-score [7] | z-score [8] | z-score [9] | z-score [10] | z-score [11] | z-score [12] | composite z-score [13] | z-score [14] | z-score [15] | z-score [16] | z-score [17] | composite z-score [18] | composite z-score [19] | composite z-score [20]
C=CCNC(=O)[C@H]1[C@@H]2C(=O)O[C@@H](c3ccccc3)[C@@H](c3ccccc3)N2[C@@H](c2ccccc2OCCO)[C@]12C(=O)N(C(=O)OCCOC)c1ccc(C#CCCO)cc12 | 0.674 | -0.123 | -2.04 | -1.42 | 0.534 | 0.825 (inactive) | -0.847 | -0.665 | 0.659 (inactive) | -0.156 | 0.799 (inactive) | 0.287 (inactive) | -0.409 (inactive) | 1.57 (inactive) | 0.488 (inactive) | 0.985 (inactive) | -0.0311 | 0.355 | 0.58 (inactive) | 0.507
C#CCOc1ccc(C[C@H]2C(=O)O[C@H](Cc3ccccc3)[C@H](/C=C/C3CC3)N2CC#C)cc1 | 0.892 | -0.99 | -1.63 | -1.89 | 2.08 | 0.476 (inactive) | -0.599 | 0.0151 | 1.51 (inactive) | 1.71 | -0.783 (inactive) | 0.35 (inactive) | 0.656 (inactive) | 1.29 (inactive) | 2.66 (inactive) | 1.81 (inactive) | 0.915 | -0.144 | 0.294 (inactive) | -0.237
CC(C)(C)OC(=O)CC[C@@]12N=C(c3ccc(OCCCO)cc3)O[C@@H]1c1ccccc1N(Cc1ccccc1)C2=O | 1.87 | -0.186 | -1.9 | -3.34 | 0.624 | 1.69 (inactive) | -0.778 | 1.44 | 0.345 (inactive) | 0.375 | -0.075 (inactive) | -0.0313 (inactive) | 0.463 (inactive) | 1.17 (inactive) | 1.59 (inactive) | 0.358 (inactive) | 0.574 | -0.635 | 1.63 (inactive) | 0.693
CC(C)C[C@@H]1NC(=O)[C@H]2C[C@@H](C(=O)NCCCC[N+](C)(C)C)[C@@H](c3cccc(OCCO)c3)N2C1=O | 0.753 | -0.131 | 0.0808 | -0.583 | 1.22 | 1.37 (inactive) | -0.173 | 0.0969 | -0.474 (inactive) | 0.417 | -0.553 (inactive) | 0.932 (inactive) | -30.9 (active) | -0.915 (inactive) | 0.709 (inactive) | 0.569 (inactive) | 0.33 | -0.0476 | 1.85 (inactive) | 0.705
NCCCCCNC(=O)[C@H]1C[C@H]2C(=O)NCC(=O)N2[C@H]1c1ccc(O)cc1 | 1.46 | -0.252 | -0.249 | 0.502 | 0.848 | -0.36 (inactive) | -0.806 | 0.231 | 0.518 (inactive) | -1.2 | 0.375 (inactive) | 0.352 (inactive) | -0.0658 (inactive) | 0.774 (inactive) | 0.172 (inactive) | 0.214 (inactive) | 1.18 | -0.0918 | 1.28 (inactive) | 0.57
O=C(NCC(F)(F)F)[C@@H]1c2ccccc2C(=O)N(C2Cc3ccccc3C2)[C@H]1c1ccc(CO)cc1 | 0.752 | -0.016 | 0.557 | -1.11 | 3.1 | 0.676 (inactive) | 0.0903 | -0.0546 | 1.05 (inactive) | 0.983 | -1.06 (inactive) | 1.49 (inactive) | -1.16 (inactive) | -0.763 (inactive) | 0.46 (inactive) | 0.249 (inactive) | 1.61 | -0.22 | -0.729 (inactive) | -1.33
C=CCC1(CC=C)C[C@H]2CO[C@H](c3ccc(OC)cc3)N2C1=O | 0.683 | -0.88 | 0.347 | 0.0778 | 0.872 | 0.773 (inactive) | -0.245 | 0.278 | 0.771 (inactive) | 1.01 | -4.05 (inactive) | -1.19 (inactive) | 0.621 (inactive) | -0.169 (inactive) | 1.51 (inactive) | 1.03 (inactive) | 0.765 | -0.323 | 0.842 (inactive) | 0.739
[N-]=[N+]=NCc1ccccc1C[C@@]1(C(=O)NCc2ccccc2)N=C(c2ccc(OCCCO)cc2)O[C@@H]1c1ccccc1 | 0.904 | -1.34 | -2.85 | -3.02 | 0.634 | 0.187 (inactive) | -0.876 | -0.758 | 0.507 (inactive) | 1.72 | 1.47 (inactive) | -0.544 (inactive) | -0.112 (inactive) | 0.971 (inactive) | 1.61 (inactive) | 0.407 (inactive) | -0.732 | -0.0172 | 0.746 (inactive) | -0.409
CCCCCN1CC=CC23O[C@@H]4/C=C\CCC(C)OC(=O)C4[C@H]2C(=O)N(CCCO)[C@@H]3C1=O (stereo not given in full) | 1.42 | 0.495 | -1.25 | 0.279 | 0.197 | 0.399 (inactive) | 0.318 | 0.962 | 0.427 (inactive) | 0.605 | -1.26 (inactive) | 1.5 (inactive) | 0.564 (inactive) | -0.599 (inactive) | 1.54 (inactive) | 1.11 (inactive) | 1.4 | -0.0351 | 0.156 (inactive) | -0.827
